Holding throughout (assay): NCI-60 one-dose screen, 48 h (100 = growth as untreated, 0 = no growth, -100 = all killed)
Details in all cases: 10 µM unless noted

Assay [1] relates to NCI-H23 lung.
Assay [2] concerns NCI-H226 lung.
The test system of assay [3] is NCI-H322M lung.
Assay [4] concerns HOP-62 NSCLC.
Assay [5] relates to NCI-H460 lung.
Assay [6] concerns HOP-92 NSCLC.
The subject of assay [7] is NCI-H522 lung.
Assay [8] deals with A549/ATCC NSCLC.
Assay [9] deals with 786-0 renal.
In assay [10] the test system is COLO 205 colon.

SMILES strings stand for the structures. The panel holds about 83,000 compounds, 20% with a hit somewhere; the sample as a whole holds those more often.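 The endpoint reported here, percent growth, reads 100 for growth as untreated, 0 for no net growth and -100 for all cells dead.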 Unmarked numbers belong to inactive results. The source made the active and inactive calls. Rule for the calls: active = growth percent below 10; inactive = the rest.

Turning to `O=c1ccccc(-c2ccc(Br)cc2)c1O`, the growth is 13.9% in [1]; 18.2% in assay [2]; 21.1% in assay [3]; 10.6% in [4]; 2.75% (active) in assay [5]; 58% in assay [6]. Moreover, the growth in assay [7] was 19.2%; in assay [8], 11%; in [9] it was 8.52% (active); in [10], 22.7%.

Turning to `CC[N+](CC)=c1sc2c(s1)C(c1ccc(Cl)cc1)Oc1ccc(Cl)cc1-2` (stereo not given), the growth in [1] was 6.45% (active); in [2] it was 52.1%; in [3], 16.8%; in assay [4], 12.4%; in assay [5], -29.6% (active); in [6], -18% (active). Further, the growth in assay [7] was -12.9% (active); in assay [8] it was 7.61% (active); in [9], 30.7%; in assay [10], -69.6% (active).

As for `COc1ccc(SC2c3cc(OC)c(OC)cc3Oc3nc(N)c(C#N)c(N)c32)cc1` (stereo not given), the growth in assay [1] is -60.9% (active); in assay [2], -70.9% (active); in [3], -95% (active); in assay [4], -42.1% (active); in assay [5], -70% (active); in assay [6] it was -19.9% (active). Moreover, the growth in assay [7] is -72.5% (active); in [8], -51.7% (active); in assay [9], -82.6% (active); in assay [10] it was -79% (active).

With `CCCc1cc(=O)n2c(C(=O)Nc3ccc(F)cc3)c(C(=O)Nc3ccc(F)cc3)sc2n1`, the growth in assay [1] is 81.9% [30 µM]; in assay [2], 69.5% [30 µM]; in assay [3] it was 54.8% [30 µM]; in assay [4], 27.8% [30 µM]; in [5], 52% [30 µM]; in [6] it was -36.3% [30 µM] (active). Moreover, the growth in assay [7] is 62.7% [30 µM]; in assay [8], 34.1% [30 µM]; in assay [9] it was 17.6% [30 µM]; in assay [10], 71.4% [30 µM].

Turning to `NC(=O)c1cc(I)ccc1NC(=O)/C=C/c1ccccc1Cl`, the growth in [1] is 43.4%; in [2], 44.1%; in assay [3], 55.5%; in assay [4], 83%; in assay [5] it was 0.527% (active); in [6] it was 48.3%. The growth in assay [7] is -45.9% (active); in assay [8], 15.7%; in [9] it was 48.1%; in [10], -26.7% (active).

In the case of `COc1cccc(C2=NN3C(C2)c2cc(Br)cc(OC)c2OC32CCN(Cc3ccccc3)CC2)c1` (stereo not given), the growth was 95.7% in [1]; 85.3% in [2]; 103% in [3]; 105% in assay [4]; 101% in [5]; 111% in assay [6]. For the same molecule, the growth in assay [7] is 96.2%; in assay [8], 102%; in assay [9], 104%; in assay [10] it was 107%.

For `Cc1cc(C)nc(SC2=C(Nc3cccc(Cl)c3C)C(=O)N(Cc3ccccc3)C2=O)n1`, the growth was 58.9% [30 µM] in assay [1]; 69.2% [30 µM] in assay [2]; 63.5% [30 µM] in assay [3]; 73% [30 µM] in assay [4]; 44% [30 µM] in assay [5]; 14.4% [30 µM] in assay [6]. In addition, the growth in assay [7] is 51.3% [30 µM]; in assay [8], 27.3% [30 µM]; in assay [9] it was 61.8% [30 µM]; in assay [10], 70.3% [30 µM].

With `c1ccc(-c2cc3n4c(-c5ccccc5)nn(-c5ccccc5)c4cnc-3n2)cc1`, the growth in assay [1] is 58.1%; in [2] it was 73.4%; in [3], 23.6%; in [4], 102%; in assay [5], 54.9%; in assay [6], 51.2%. Moreover, the growth was 9.2% (active) in assay [7], 31.3% in assay [8], 75.5% in [9] and 75.1% in [10].

As for `Cc1cc(N2CCCCCC2)nc(NC2CCCC(Nc3ccnc4cc(Cl)ccc34)C2)n1` (stereo not given), the growth in [1] was -50.8% (active); in assay [2], -61.3% (active); in assay [3], -70.9% (active); in [4] it was -83% (active); in assay [5], -82.2% (active); in assay [6] it was -82% (active). Moreover, the growth in [7] was -72% (active); in [8] it was -68.3% (active); in assay [9], -96.3% (active); in assay [10], -80.1% (active).

Consider `CN(C)c1ccc(N=Nc2ccccn2)c(O)c1`, for which the growth is 16.1% in assay [1]; 14.4% in assay [2]; 21.9% in assay [3]; 7.8% (active) in assay [4]; 5.5% (active) in assay [5]; 57.9% in assay [6]. In addition, the growth in [7] was 27.1%; in assay [8], 11.8%; in assay [9], 15%; in assay [10], 17.3%.

With `COc1ccc(CN2c3ccccc3Sc3ccccc32)cc1O`, the growth in [1] is 36.6%; in assay [2], 71%; in assay [3] it was 33.1%; in assay [4], 36.3%; in assay [5], 10%; in [6] it was 50.4%. The growth was -40.4% (active) in assay [7], 24.2% in assay [8], 42.5% in [9] and -7.4% (active) in assay [10].

Turning to `COc1ccc(C(=O)c2sc3nc4c(c(-c5cccnc5)c3c2N)CCCC4)cc1OC`, the growth in assay [1] is 97.7%; in assay [2], 86.3%; in [3], 99.5%; in [4], 80.7%; in assay [5], 77.4%; in assay [6] it was -11.7% (active). Moreover, the growth was 83% in [7], 82.2% in [8], 87.5% in [9] and 94.6% in [10].

Regarding `CCCCn1c(-c2ccc(C(=O)O/N=C(\N)c3ccc4ccccc4c3)cc2)nc(-c2ccccc2)c1-c1ccccc1`, the growth in assay [1] is 65%; in [2], 61.7%; in [3], 80.8%; in assay [4], 91.5%; in assay [5] it was 26.3%; in [6] it was 77.6%. Also, the growth in assay [7] was 71.7%; in [8], 42%; in assay [9] it was 77.8%; in assay [10], 90.8%.

For `CN1CCN(CCCOc2cccc3nc(Nc4ccc(Cl)c(F)c4)ccc23)CC1`, the growth was 63.3% in assay [1]; 58.1% in assay [2]; 33.6% in assay [3]; 61% in assay [4]; 13.2% in assay [5]; 30.8% in [6]. The growth in assay [7] is 29.8%; in [8], 40.1%; in [9] it was 64.1%; in assay [10], -54.7% (active).

On to `COc1ccccc1NS(=O)(=O)c1ccc2oc(SC(C)C)nc2c1`, for which the growth in [1] was 61%; in assay [2], 53.8%; in assay [3] it was 99.7%; in assay [4], 97.3%; in [5], 77.2%; in assay [6], 79.4%. Moreover, the growth in [7] was 65.6%; in assay [8], 75.9%; in assay [9], 64.2%; in [10] it was 109%.

In the case of `CCCn1c(=O)[nH]c(N)c([C@H]2c3ccccc3Oc3[nH]c(=O)n(CCC)c(=O)c32)c1=O`, the growth in assay [1] is 86.2%; in assay [2], 102%; in [3], 85.4%; in [4] it was 90.8%; in [5], 111%; in assay [6], 102%. In addition, the growth in assay [7] is 20.7%; in assay [8], 84.8%; in assay [9], 82.7%; in [10] it was 86.4%.

In the case of `COc1cc(/C=C/c2cc(O)c3cc(C(C)=O)c(=O)oc3c2)cc2c1O[C@]1(C)CC[C@@H](O)C(C)(C)[C@H]1C2`, the growth in [1] was 52.1%; in assay [2], 76.4%; in assay [3], 67.6%; in assay [4], 50.4%; in [5], 23%; in assay [6], 33.2%. The growth in assay [7] is 67.7%; in assay [8], 52.2%; in assay [9], -1.22% (active); in assay [10], 89.8%.

As for `Cc1cc(C)nc(SC2=C(Nc3ccc(C)c(Cl)c3)C(=O)N(Cc3ccccc3)C2=O)n1`, the growth in assay [1] was 62.4% [30 µM]; in assay [2], 74.5% [30 µM]; in assay [3] it was 82% [30 µM]; in assay [4], 86.9% [30 µM]; in assay [5] it was 52.4% [30 µM]; in assay [6], -4.65% [30 µM] (active). Besides, the growth in [7] is 73.8% [30 µM]; in assay [8] it was 41.2% [30 µM]; in [9] it was 68.6% [30 µM]; in assay [10], 81.2% [30 µM].

For `COc1ccc(S(=O)(=O)N2CC3(COC3)C2)cc1NC(=O)c1[nH]c(C)c2c1CCCCC2=O`, the growth was 59.4% in assay [1]; 53.3% in assay [2]; 56.3% in assay [3]; 40.6% in [4]; 71.2% in assay [5]; 48.2% in assay [6]. The growth in [7] was 32.3%; in [8], 62.6%; in assay [9] it was 56.5%; in [10], 37.5%.

Turning to `CCOC(=O)n1cc(-c2nonc2-c2cn(C)c3ncccc23)c2ccccc21`, the growth is 79.2% in assay [1]; 58.7% in assay [2]; 87.3% in assay [3]; 87.8% in assay [4]; 64.2% in [5]; 66.1% in assay [6]. In addition, the growth is 71.1% in assay [7], 82% in assay [8], 88.8% in assay [9] and 93% in [10].

For the molecule `CN1CCN(Cc2ccc(NC(=O)c3cncc(C#Cc4cncn5ccnc45)c3)cc2C(F)(F)F)CC1`, the growth in assay [1] was 63.1%; in assay [2] it was 34.4%; in [3], 105%; in [4], 81.4%; in assay [5], 64.3%; in assay [6], 38.8%. For the same molecule, the growth is 47.3% in assay [7], 74% in assay [8], 87.5% in [9] and 32.3% in [10].

For `Cn1cc(C(=O)c2nc(-c3c[nH]c4ccc(Br)cc34)no2)c2cc(F)ccc21`, the growth was 84.9% in [1]; 81.5% in [2]; 95.7% in assay [3]; 103% in [4]; 97% in assay [5]; 85.4% in [6]. In addition, the growth in [7] was 90.5%; in assay [8], 104%; in [9] it was 103%; in assay [10], 98.3%.

Consider `C=C(C)[C@@H]1CC[C@]2(C(=O)OC)CC[C@]3(C)[C@H](CC[C@@H]4[C@@]5(C)C/C(=C/c6ccc(OC)cc6)C(=O)C(C)(C)[C@@H]5CC[C@]43C)[C@@H]12`, for which the growth was 84.8% in [1]; 97.2% in assay [2]; 106% in assay [3]; 99.9% in assay [4]; 101% in assay [5]; 77.9% in [6]. Moreover, the growth is 78.8% in [7], 89.5% in assay [8], 92.2% in assay [9] and 94.4% in [10].

`COc1ccc(/C=C/c2nc(-c3n[nH]c(=O)n3-c3ccccc3)c3ccccc3n2)cc1`: the growth in assay [1] is 94.8%; in assay [2], 93.5%; in assay [3], 93.7%; in [4], 95.8%; in assay [5], 100%; in [6], 101%. Also, the growth in assay [7] was 85.6%; in [8] it was 99.9%; in assay [9] it was 94%; in assay [10], 105%.

In the case of `COc1cc(/C=C/C(=O)c2ccc(O)c(CN3CCN(c4cc5c(cc4F)c(=O)c(C(=O)O)cn5C4CC4)CC3)c2)cc(OC)c1OC`, the growth in assay [1] is 42.8%; in assay [2], 76.9%; in [3], 30%; in assay [4] it was 72.3%; in assay [5], 34.8%; in assay [6], 81.2%. The growth in [7] is 27.6%; in [8], 43.1%; in assay [9], 49.8%; in assay [10], 106%.

The values above are taken from PubChem BioAssay (NCI).
